For 37 molecules, outcome and AC50 results are on record in PubChem BioAssay (EPA / NIEHS).

Molecules are shown by their SMILES. Results filed as inconclusive are left out. Activity calls are given as the source filed them. How the source made its calls: active means hit-call score of the fitted dose curve at least 0.9, where 1 is the maximum; inconclusive means response in the unintended direction; inactive means score below 0.9.

The nature of this test: ACEA_ER_80hr: ACEA Biosciences xCELLigence Real-Time Cell Analysis on Estrogen Receptor Agonism for Proliferation (AID 2282667). Particulars: T47D proliferation, impedance (xCELLigence), 80 h. A digest of the protocol:
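T47D human breast cells were seeded on electrode plates, monitored overnight, then exposed continuously to compounds in eight-point 1:4 dilutions from 100 uM (max 0.5% DMSO). Impedance-based growth was read at 80 h, fitted upward relative to DMSO.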
Regarding `O=C(O)CS`, the result was inactive. On to `CCC(C)COC(=O)CC(C)C` (configuration not stated), for which the outcome was inactive. With `CC(=O)c1ccc(O)cc1`, the call was inactive. Still for that read-out and setting: next, `NC(=O)c1cccnc1`: “inactive”; `CCCCCCCCCOS(=O)(=O)O`: “inactive”; `c1coc(CNc2ncnc3nc[nH]c23)c1`: “inactive”. As a reminder, the AC50 is the concentration giving half of the maximal activity seen. Take `Cc1cc(O)c2c(c1)C(=O)c1cc(O)cc(O)c1C2=O`: the half-maximal activity concentration (AC50) was 493 nM (active). As for `Nc1ccc(O)c(N)c1`, the call was inactive.

For the molecule `Cc1cc(O)c(C)c(C)c1O`, the molecule was classed as inactive. Still for that read-out and setting: the entry for `CC1=CCC(C(C)(C)O)CC1` (configuration not stated) is “inactive”. Consider `CCCCC/C=C\C=C\C(=O)OCC`, for which the result was inactive. Still for that read-out and setting: the entry for `O=C1OC2(c3ccc(O)cc3Oc3cc(O)ccc32)c2ccccc21` is “inactive”; for `CC1=CC[C@@H]2C[C@H]1C2(C)C` it is “inactive”. In the case of `CC1=CC(C)C(C=O)C(C)C1` (configuration not stated) (tested in a mixture with another compound), the outcome was inactive. For `N#CCCCC(C#N)CCC#N` (configuration not stated), the molecule was called inactive. As for `CC(C)(C)c1ccc(S)cc1`, the outcome was inactive.

With `CC(CCO)CC(C)(C)C` (configuration not stated), the result was inactive. For the molecule `CC/C=C\CCCCCCCCCCOC(C)=O`, the call was inactive. The same measure, in the same setting: next, `CC(=O)OC(C)(C)C1CC=C(C)CC1` (configuration not stated): “inactive”; `CC(=O)CC(=O)N(C)C`: “inactive”; `C1COCO1`: “inactive”. `CN(C)CCC=C1c2ccccc2CCc2ccccc21`: the half-maximal activity concentration (AC50) was 124 nM (active). Turning to `CCC(CC)CO`, the molecule was called inactive. For the molecule `CC(C)COC(=O)c1ccccc1O`, the result was inactive. The same measure, in the same setting: the entry for `C=C(C)C(=O)OCCC(F)(F)C(F)(F)C(F)(F)C(F)(F)C(F)(F)C(F)(F)C(F)(F)C(F)(F)F` is “inactive”; for `CCC(C)C1CCCCC1=O` (configuration not stated) it is “inactive”; for `CC(O)CN` (configuration not stated) it is “inactive”. Same read-out and setting: the entry for `ClCCOCCOCCCl` is “inactive”.

As to `O=S(=O)(O)C(F)(F)C(F)(F)OC(F)(F)C(F)(F)F`, the molecule was called inactive. Same read-out and setting: next, `CCCO[Si](OCCC)(OCCC)OCCC`: “inactive”; `CCCCCCCCSCc1cc(C)c(O)c(CSCCCCCCCC)c1`: “inactive”; `O=C(O)c1cccc(Cl)n1`: “inactive”. On the same count and under the same terms, next, `c1ccc(OCCOc2ccccc2)cc1`: “inactive”; `C=C(C)C(=O)OCCN(C)C`: “inactive”; `CC(C)=CCCC(C)=CC(=O)O`: “inactive”.

As to `CCC(C)(C)C1CCC(=O)CC1`, the result was inactive. Same read-out and setting: the entry for `CC(=O)CCC=C(C)CCC=C(C)C` is “inactive”.
